Consider 64 molecules from PubChem BioAssay AID1220 (Sanford-Burnham Center for Chemical Genomics, 2008).

Molecules are shown by their SMILES. The whole screen tested about 190,000 compounds, of which about 1,300 (0.68%) were called active. Only a selection was taken, and actives are over-represented in it overall. Values without a mark were called inactive. No stated cut-off is given here; in the data, active means inhibition above about 50%; inactive means the rest.

Broadly, the inhibition is the change of the read-out against control, counted positive when it falls.

Chain of Mannose-6-phosphate isomerase (Homo sapiens) (P34949 whole entry, looked up): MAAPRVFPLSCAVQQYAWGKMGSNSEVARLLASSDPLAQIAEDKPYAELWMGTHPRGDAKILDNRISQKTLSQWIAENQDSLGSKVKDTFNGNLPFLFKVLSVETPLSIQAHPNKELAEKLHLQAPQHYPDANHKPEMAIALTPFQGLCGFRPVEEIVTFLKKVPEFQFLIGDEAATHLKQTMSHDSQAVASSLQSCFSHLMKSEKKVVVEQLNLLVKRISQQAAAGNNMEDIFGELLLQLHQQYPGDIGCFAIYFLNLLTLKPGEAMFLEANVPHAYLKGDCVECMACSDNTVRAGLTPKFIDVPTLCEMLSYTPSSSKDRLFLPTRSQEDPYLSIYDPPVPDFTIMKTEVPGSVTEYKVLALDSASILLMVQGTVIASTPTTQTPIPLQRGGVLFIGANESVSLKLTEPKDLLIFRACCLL

This assay has as its target Mannose-6-phosphate isomerase (Homo sapiens) (UniProt P34949). In words: MPI inhibition at elevated mannose 6-phosphate – biochemical, fluorescence intensity, high mannose 6-phosphate, primary screen (AID 1220). To be noted: recombinant PMI enzyme, coupled fluorescence intensity; at 20 µM; hits give high values.
For the molecule `COc1cc(/C=C(\C#N)C(=O)c2c[nH]c3ccccc23)cc(OC)c1O`, the inhibition was 70% (active). As for `Cc1sc2cc3c(c(C(=O)c4ccccc4)[n+]2c1C)-c1cccc2cccc-3c12`, the inhibition was -1.5%. Under `Cn1c(CN2CCOCC2)c(C#N)c2ccccc21` stands 3%. For `C=CCn1c(C)cc(C)c(C#N)c1=O`, the inhibition is -6.4%. Under `CC(C)(C)c1ccc(C(=O)NNc2cc(N3CCOCC3)nc(N3CCOCC3)n2)cc1` stands 48.8%; under `COc1ccc(CC(=O)Nc2cccc(SC)c2)cc1`, 1.7%; under `Cc1c(NC(=O)COc2cccc3c2OC(C)(C)C3)c(=O)n(-c2ccccc2)n1C`, -6.1%. Under `COc1ccc2c(c1)CCc1cnc(N)nc1-2` stands 60% (active); under `O=C(CN1CCN(c2ccccc2O)CC1)NC(c1ccccc1)c1ccccc1`, 15.4%; under `O=C(N=Nc1ccc(NOC(=O)c2ccccc2Br)cc1)c1ccccc1O`, 65.2% (active).

For `CCN(CC)c1ccc(N=Cc2c(C)[nH]c3ccccc23)cc1`, the inhibition is 69.7% (active). Under `Cc1noc(C)c1Cn1nc(C(=O)O)c2ccccc2c1=O` stands 1.4%.

For `CC(=O)Nc1ccc(/C=C(\C#N)C(=O)NC2CCCCC2)cc1`, the inhibition was 4.7%.

Take `COCCCNC(=O)Cn1cnc2sc(C)c(S(=O)(=O)N3CCN(c4ncccn4)CC3)c2c1=O`: the inhibition was 9.4%. In the case of `COC(=O)c1nc2nc(C)cc(=O)n2[nH]1`, the inhibition was 3.3%.

On to `Nc1ccc2[nH]ncc2c1`, for which the inhibition is 48.1%. Consider `CCCCC(=O)Nc1cc2nn(-c3ccc(OC)cc3)nc2cc1C`, for which the inhibition was 10.9%. Under `COc1ccc(N2CCN(CC(=O)Nc3sccc3C#N)CC2)cc1` stands 18.8%; under `CCOc1ccc(NC(=O)CSc2n[nH]c(=O)n2-c2ccccc2)cc1`, 6.5%.

Consider `COc1cc2c(C#N)c(N3CCN(C)CC3)nc(N)c2c(N)n1`, for which the inhibition is 34.6%.

Consider `CCN1CCCn2c1nc1c2c(=O)n(C)c(=O)n1C`, for which the inhibition is -4.6%. With `COc1ccc(C(=O)CCNc2ccc3c(c2)OCCO3)cc1`, the inhibition is 58% (active).

Take `CCCCNC(=S)Nc1cccc2cnccc12`: the inhibition was 3.6%. In the case of `Cc1ccc(S(=O)(=O)NCc2nc3ccccc3[nH]2)cc1`, the inhibition is 5%. As for `Cc1cc2nnc(SC3CCCCN(C(=O)c4ccc(F)cc4)C3=O)n2c2ccccc12` (centres undefined), the inhibition was 3%. Under `CCOc1cc(C(=O)N2CCN(c3ccc(C(C)=O)cc3)CC2)cc(OCC)c1OCC` stands 6.8%. Under `Cc1c(O)c(CN2CCCCC2)cc2c1oc(=O)c1ccccc12` stands 1.8%; under `CCCC1C2CN(C(C)=O)CC=C2C(C#N)=C(N)C1(C#N)C#N` (centres undefined), -10.2%. Turning to `COc1ccc(CN2CCN(Cc3csc(C(C)=O)c3)CC2CCO)c(C)c1C` (centres undefined), the inhibition is -1.9%. For the molecule `Cc1ccc([N+](=O)[O-])c2cccnc12`, the inhibition is 13.6%.

`Cc1ccc(C2CC(=O)N3CN(Cc4ccco4)CSC3=C2C#N)cc1` (centres undefined): the inhibition is 62.6% (active).

Consider `COc1cccc(-n2c(Cc3cc(=O)[nH]c(=O)[nH]3)nnc2SCC(=O)N2CCC(C)CC2)c1`, for which the inhibition is 3.3%. For the molecule `CCCC1C2CN(C(C)C)CC=C2C(C#N)=C(N)C1(C#N)C#N` (centres undefined), the inhibition is 60.7% (active). For the molecule `CN1CCN(C(=O)c2ccccc2NC(=O)C(C)(C)C)CC1`, the inhibition was 10.4%. Consider `CN(C)CCCN(C(=O)CCc1ccccc1)c1nc2c(F)cccc2s1`, for which the inhibition is 4%. Regarding `CC(=O)c1cccc(NC(=O)CN2C(=S)NC(C)(C)CC2C)c1` (centres undefined), the inhibition is -1.5%. Under `Cc1ccc(N/C=C2\CCCCC2=O)c(C)c1` stands -0.6%; under `Cc1nn(C)c(Oc2ccc(Cl)cc2)c1C(=O)Nc1ccc(F)cc1F`, 1.9%. Regarding `Nc1ccc2c(C(F)(F)F)cc(C(F)(F)F)nc2n1`, the inhibition was 53.7% (active).

Take `CC(=O)Nc1nc(C(=O)O)cs1`: the inhibition was 6.8%. Consider `O=C(Oc1c(CN2CCOCC2)cc(Cl)c2cccnc12)c1ccccc1F`, for which the inhibition was 51.4% (active).

Take `O=C(CSc1ccc(C(F)(F)F)cc1[N+](=O)[O-])Nc1ccc2ccccc2c1`: the inhibition was 10.8%. For the molecule `CN(C)CCCN(C(=O)CCOc1ccccc1)c1nc2c(F)cccc2s1`, the inhibition is 54.4% (active). Consider `COC(=O)c1ccc(NC(=O)C2CCCN2S(=O)(=O)c2ccc(C)cc2)cc1` (centres undefined), for which the inhibition is 2.7%. With `CN(C)c1nc(N)nc(-c2nc3ccccc3s2)n1`, the inhibition was 6.8%. In the case of `CC(=O)Nc1nonc1NC(C)=O`, the inhibition is 10.7%. On to `Cc1cccc(C)c1-n1cccc1/C=C1\SC(=S)N(c2cccc(C(=O)O)c2)C1=O`, for which the inhibition was 3%.

For the molecule `Cc1nc2c3cc(F)ccc3n(Cc3ccccc3F)c2s1`, the inhibition was 14.7%.

Regarding `COc1ccc(OC)c2c1C(=O)c1ccccc1C2=O`, the inhibition was -55.2%. Regarding `O=[N+]([O-])c1ccc(/C=N/Nc2nc(N3CCOCC3)nc(N3CCOCC3)n2)cc1`, the inhibition was -1.5%.

Turning to `CCOc1cc(NC(=S)Nc2cccc(C)c2)c(OCC)cc1NC(=O)CC(C)C`, the inhibition was 17.5%.

As to `Cc1cccc(C(c2c(C)nn(-c3ccccc3)c2N)c2c(C)nn(-c3ccccc3)c2N)c1`, the inhibition was 16.3%.

For the molecule `O=C(O)C1CN(c2nc(Cl)ccc2[N+](=O)[O-])C1`, the inhibition was 47.3%. Consider `COc1ccc(C2CC(=O)N3CN(c4ccc(C)c(Cl)c4)CSC3=C2C#N)cc1OC` (centres undefined), for which the inhibition was -27.1%. As to `O=C1CC(c2ccccc2)n2nc(NC(=O)c3cccnc3)nc2N1` (centres undefined), the inhibition was -4.6%. Turning to `O=C(Nc1cccc2nsnc12)c1ccc(-c2ccc(Br)cc2)o1`, the inhibition was 50.3% (active). Under `Cc1ccc2cn[nH]c2c1[N+](=O)[O-]` stands 6.8%; under `CC(C)(C)C1=CC(=O)C(N2CCOCC2)=CC1=O`, 65.3% (active); under `O=c1[nH]c(=O)c2nc3c4ccccc4c4ccccc4c3nc2[nH]1`, 11.6%. On to `O=C(Nc1cccn(Cc2c(Cl)cccc2Cl)c1=O)C1CC1`, for which the inhibition is 3.9%. On to `CCOc1cc(N2CCOCC2)c(OCC)cc1NC(=O)c1ccc(S(C)(=O)=O)cc1`, for which the inhibition was 54.7% (active). `Cc1ccc(NC2=C/C(=N\S(=O)(=O)c3cccs3)c3ccccc3C2=O)c(C)c1`: the inhibition is 50.1% (active). Under `C(=N\Nc1nc(N2CCOCC2)nc(N2CCOCC2)n1)/c1ccncc1` stands -1%; under `CC(C)CC1NC(=O)N(CC(=O)N2CCCc3ccccc32)C1=O` (centres undefined), -5.9%.
